Targets with a hit are over-represented here; the source holds about 7,900 in all. About 0.6% of all pairs of compound and target were hits.
Legend:
Assay in all cases: log2 fold change, soluble protein after heating vs DMSO (PISA); higher = thermal stabilisation; K562 cells, 10 uM, 30 min; active = over 0.2 and 3.5 SD of the protein, either way, in both replicates (recomputed)
[1] = compound: C1=CC=C(C=C1)[C@H](COC2=CC3=C(C=C2)NC(=O)N3)NC(=O)C4=CC=CN(C4=O)CC5=CC(=C(C=C5)F)F
Procedure, shortened: (§1)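 For each measurement, 10 μM compound was applied for 30 min to K562 cells at 2×10^6 cells/mL. Aliquots were heated for 3 min across 48°C-58°C, pooled, and extracted in PBS with 0.5% NP-40 at 4°C; the supernatant after 21,000xg for 90 min was soluble protein. This was quantified by TMTpro 16plex LC-MS/MS with channel sums equalised, and thermal stability was reported relative to control samples from duplicates, on a log2 fold-change scale.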

[2] = compound: CC1=C(SC2=C1C(=N[C@H](C3=NN=C(N32)C)CC(=O)N)C4=CC=C(C=C4)Cl)C
Procedure, shortened: as §1

[3] = compound: CC1=C2C(=CC=C1)N=C(N(C2=O)C3=CC=CC=C3C)CN4C=NC5=C(N=CN=C54)N
Procedure, shortened: as §1

[4] = compound: Cc1sc2c(c1C)C(c1ccc(Cl)cc1)=N[C@@H](CC(=O)OC(C)(C)C)c1nnc(C)n1-2
Procedure, shortened: as §1

[5] = compound: c1ccc([C@@H]2C[C@H]2NC2CCNCC2)cc1
Procedure, shortened: as §1

Measured: log2 fold change

SMDT1 (UniProt Q9H4I9)
inactive: [1] 0.031 | [2] 0.018 | [3] -0.081 | [4] -0.019 | [5] 0.024

STXBP2 isoform 3 (UniProt Q15833)
inactive: [1] -0.15 | [2] -0.05 | [3] 0.071 | [4] 0.031 | [5] -0.03

STK17B (UniProt O94768)
inactive: [1] 0.043

SLC38A7 (UniProt Q9NVC3)
Sequence of UniProt Q9NVC3 (Q9NVC3 whole entry, looked up): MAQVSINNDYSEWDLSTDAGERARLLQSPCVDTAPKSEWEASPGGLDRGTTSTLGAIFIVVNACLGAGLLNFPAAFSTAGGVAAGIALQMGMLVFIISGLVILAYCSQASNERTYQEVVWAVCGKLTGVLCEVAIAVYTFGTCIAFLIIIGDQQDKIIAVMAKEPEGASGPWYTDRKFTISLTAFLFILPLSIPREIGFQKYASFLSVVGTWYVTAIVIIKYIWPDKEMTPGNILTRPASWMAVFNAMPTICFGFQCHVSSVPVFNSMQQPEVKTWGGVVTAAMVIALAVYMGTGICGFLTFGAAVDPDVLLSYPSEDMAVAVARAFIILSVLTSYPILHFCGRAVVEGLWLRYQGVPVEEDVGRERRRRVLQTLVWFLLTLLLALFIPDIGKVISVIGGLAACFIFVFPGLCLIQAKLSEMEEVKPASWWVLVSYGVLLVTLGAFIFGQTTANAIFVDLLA
inactive: [1] 0.021 | [2] -0.031 | [3] -0.004 | [4] -0.035 | [5] 0.117

SLC29A3 (UniProt Q9BZD2)
Sequence of UniProt Q9BZD2 (Q9BZD2 whole entry, looked up): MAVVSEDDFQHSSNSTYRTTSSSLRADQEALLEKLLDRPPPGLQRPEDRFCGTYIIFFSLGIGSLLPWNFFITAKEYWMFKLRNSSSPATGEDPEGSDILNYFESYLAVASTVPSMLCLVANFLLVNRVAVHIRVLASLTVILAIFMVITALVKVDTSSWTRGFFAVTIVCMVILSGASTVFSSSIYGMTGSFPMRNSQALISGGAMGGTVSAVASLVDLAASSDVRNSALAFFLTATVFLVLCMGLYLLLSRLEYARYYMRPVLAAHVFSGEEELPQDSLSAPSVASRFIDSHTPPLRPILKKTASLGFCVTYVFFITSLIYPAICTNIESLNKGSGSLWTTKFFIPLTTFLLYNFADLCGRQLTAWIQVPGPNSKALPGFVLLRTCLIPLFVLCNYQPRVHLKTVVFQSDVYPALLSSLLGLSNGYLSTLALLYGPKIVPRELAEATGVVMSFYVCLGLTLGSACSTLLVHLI
inactive: [1] 0.036 | [2] 0.033 | [3] 0.044 | [4] -0.352 | [5] 0.139

SLC35B1 isoform 2 (UniProt P78383)
inactive: [1] -0.166 | [2] -0.233 | [3] 0.146 | [4] -0.215 | [5] 0.027

TACC2 (UniProt O95359)
Sequence of UniProt O95359 (O95359 whole entry, looked up): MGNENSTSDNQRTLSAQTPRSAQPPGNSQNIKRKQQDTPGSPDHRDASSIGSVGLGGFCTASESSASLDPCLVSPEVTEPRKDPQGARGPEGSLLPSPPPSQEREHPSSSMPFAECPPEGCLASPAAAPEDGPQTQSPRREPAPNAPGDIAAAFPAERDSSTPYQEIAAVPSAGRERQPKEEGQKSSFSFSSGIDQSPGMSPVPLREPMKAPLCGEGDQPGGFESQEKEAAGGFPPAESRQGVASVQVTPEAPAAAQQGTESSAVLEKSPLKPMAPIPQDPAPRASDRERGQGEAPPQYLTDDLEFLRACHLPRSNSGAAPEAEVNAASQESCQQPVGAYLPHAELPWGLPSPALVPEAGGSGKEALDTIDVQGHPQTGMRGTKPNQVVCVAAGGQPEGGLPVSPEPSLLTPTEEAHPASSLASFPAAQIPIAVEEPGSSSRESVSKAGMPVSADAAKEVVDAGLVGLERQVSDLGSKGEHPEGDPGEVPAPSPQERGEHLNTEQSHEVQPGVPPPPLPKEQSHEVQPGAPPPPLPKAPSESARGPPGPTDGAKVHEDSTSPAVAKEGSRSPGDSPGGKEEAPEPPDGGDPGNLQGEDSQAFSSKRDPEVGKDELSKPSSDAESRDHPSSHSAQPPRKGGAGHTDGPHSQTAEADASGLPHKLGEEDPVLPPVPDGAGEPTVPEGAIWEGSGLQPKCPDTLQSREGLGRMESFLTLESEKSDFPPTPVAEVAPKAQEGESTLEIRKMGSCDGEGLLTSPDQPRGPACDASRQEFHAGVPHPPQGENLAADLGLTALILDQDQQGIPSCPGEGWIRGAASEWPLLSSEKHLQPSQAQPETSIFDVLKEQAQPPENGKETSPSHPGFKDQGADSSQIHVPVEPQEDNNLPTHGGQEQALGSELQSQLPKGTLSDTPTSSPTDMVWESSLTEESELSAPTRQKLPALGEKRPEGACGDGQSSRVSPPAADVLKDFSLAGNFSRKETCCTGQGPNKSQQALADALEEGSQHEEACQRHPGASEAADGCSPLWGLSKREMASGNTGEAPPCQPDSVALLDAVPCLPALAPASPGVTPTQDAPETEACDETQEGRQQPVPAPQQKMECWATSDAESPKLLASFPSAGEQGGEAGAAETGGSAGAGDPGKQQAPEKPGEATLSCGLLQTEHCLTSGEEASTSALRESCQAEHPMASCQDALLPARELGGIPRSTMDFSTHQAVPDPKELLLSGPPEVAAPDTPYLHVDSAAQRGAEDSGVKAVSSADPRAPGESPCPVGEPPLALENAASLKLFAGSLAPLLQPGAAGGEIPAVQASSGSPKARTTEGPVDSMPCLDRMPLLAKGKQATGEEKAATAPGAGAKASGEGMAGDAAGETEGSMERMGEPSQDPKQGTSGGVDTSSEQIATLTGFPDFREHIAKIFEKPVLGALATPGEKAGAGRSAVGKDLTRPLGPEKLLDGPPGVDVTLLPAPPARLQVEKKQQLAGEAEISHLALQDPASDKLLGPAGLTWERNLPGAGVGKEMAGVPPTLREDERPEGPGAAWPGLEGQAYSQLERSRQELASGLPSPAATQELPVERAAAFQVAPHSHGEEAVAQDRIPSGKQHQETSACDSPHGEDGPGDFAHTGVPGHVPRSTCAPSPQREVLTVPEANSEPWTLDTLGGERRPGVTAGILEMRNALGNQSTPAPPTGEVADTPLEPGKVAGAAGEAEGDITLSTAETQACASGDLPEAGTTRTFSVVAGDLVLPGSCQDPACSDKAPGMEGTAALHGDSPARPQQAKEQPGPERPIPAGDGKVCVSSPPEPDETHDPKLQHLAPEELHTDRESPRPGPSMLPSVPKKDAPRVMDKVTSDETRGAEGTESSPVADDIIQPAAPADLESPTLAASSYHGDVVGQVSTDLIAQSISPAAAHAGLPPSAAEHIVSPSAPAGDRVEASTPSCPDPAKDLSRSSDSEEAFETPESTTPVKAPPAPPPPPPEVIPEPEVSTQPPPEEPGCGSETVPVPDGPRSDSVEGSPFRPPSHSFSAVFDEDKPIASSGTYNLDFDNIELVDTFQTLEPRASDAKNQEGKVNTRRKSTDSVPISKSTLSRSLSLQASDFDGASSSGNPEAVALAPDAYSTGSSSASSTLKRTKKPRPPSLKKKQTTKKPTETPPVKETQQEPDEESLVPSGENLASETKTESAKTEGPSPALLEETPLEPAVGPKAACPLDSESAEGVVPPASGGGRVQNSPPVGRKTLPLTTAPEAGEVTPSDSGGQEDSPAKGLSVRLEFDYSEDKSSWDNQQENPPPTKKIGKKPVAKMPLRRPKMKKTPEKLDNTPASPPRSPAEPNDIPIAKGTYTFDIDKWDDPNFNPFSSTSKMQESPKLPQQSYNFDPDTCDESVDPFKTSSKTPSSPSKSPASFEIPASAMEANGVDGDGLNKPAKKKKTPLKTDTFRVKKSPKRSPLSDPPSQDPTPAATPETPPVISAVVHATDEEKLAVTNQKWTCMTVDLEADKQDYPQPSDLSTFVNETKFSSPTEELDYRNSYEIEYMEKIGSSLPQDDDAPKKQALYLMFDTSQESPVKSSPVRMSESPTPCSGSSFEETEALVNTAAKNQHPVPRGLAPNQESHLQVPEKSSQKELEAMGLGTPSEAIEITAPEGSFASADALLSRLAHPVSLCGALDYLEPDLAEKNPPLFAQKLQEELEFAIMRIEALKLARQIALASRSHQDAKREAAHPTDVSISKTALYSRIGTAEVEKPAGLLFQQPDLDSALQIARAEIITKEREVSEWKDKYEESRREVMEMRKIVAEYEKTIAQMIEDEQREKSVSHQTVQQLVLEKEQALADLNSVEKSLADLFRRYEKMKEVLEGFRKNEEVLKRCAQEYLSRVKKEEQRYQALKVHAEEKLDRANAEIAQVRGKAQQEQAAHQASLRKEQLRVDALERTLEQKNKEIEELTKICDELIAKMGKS
inactive: [1] -0.031 | [2] -0.03 | [3] 0.166 | [4] 0.011 | [5] 0.05

TJP2 isoform 7 (UniProt Q9UDY2)
Sequence of UniProt Q9UDY2 (Q9UDY2 whole entry, looked up): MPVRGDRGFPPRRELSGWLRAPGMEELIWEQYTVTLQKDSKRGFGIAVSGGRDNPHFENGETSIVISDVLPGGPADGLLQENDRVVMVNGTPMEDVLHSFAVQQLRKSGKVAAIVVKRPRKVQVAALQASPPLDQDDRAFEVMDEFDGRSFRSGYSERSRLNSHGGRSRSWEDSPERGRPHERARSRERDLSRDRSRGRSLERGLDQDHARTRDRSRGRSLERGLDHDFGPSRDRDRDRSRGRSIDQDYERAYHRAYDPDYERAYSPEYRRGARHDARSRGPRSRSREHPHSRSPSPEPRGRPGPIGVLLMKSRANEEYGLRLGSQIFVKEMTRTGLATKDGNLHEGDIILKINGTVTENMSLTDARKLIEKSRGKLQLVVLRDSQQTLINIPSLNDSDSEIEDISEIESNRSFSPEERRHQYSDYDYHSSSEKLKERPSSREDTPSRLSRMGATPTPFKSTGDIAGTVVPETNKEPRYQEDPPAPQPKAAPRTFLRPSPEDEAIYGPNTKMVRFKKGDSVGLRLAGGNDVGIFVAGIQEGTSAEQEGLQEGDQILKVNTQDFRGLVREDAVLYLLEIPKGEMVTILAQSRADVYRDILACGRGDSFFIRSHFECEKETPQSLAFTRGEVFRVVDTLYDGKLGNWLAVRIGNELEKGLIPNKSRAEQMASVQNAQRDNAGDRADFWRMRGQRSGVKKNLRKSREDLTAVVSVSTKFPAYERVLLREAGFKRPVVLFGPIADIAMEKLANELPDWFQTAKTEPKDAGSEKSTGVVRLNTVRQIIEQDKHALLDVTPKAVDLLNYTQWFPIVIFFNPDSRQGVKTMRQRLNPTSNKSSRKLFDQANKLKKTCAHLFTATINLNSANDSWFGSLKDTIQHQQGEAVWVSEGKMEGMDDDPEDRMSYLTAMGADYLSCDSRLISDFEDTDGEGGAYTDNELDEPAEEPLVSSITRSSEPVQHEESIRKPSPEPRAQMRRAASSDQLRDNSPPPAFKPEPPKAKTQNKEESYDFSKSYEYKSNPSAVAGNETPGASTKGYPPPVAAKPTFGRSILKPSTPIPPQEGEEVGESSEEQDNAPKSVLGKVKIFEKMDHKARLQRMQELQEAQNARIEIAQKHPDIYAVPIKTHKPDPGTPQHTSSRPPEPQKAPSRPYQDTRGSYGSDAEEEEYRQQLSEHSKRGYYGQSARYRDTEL
inactive: [1] -0.03 | [2] 0.084 | [3] 0.081 | [4] 0.04 | [5] -0.044

TEX264 (UniProt Q9Y6I9)
inactive: [1] -0.024 | [2] 0.03 | [3] -0.072 | [4] -0.084 | [5] -0.02

From the supplement of paper PMC10849652
